Experimental findings from PubChem BioAssay (NCI) are described below.

The panel holds about 83,000 compounds, 20% with a hit somewhere; the sample as a whole holds those more often.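 For each line, cells grew in 96-well plates with the test compound present at a single concentration for 48 hours.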 A number with no mark means an inactive call. Activity calls are given as the source filed them.

This experiment relates to A498 renal. The experiment in a line: NCI-60 one-dose screen, 48 h (100 = growth as untreated, 0 = no growth, -100 = all killed). Particulars: 10 µM unless noted. As for the experimental part: Growth inhibition of the A498 human tumor cell line is measured as a screen for anti-cancer activity. Cells are grown in 96 well plates and exposed to the test compound for 48 hours. Compounds are tested at a single concentration, which is 10^-5 M for most compounds. The reported endpoint is percent growth (GI% or GIPRCNT), where numbers from 0 - 100% represent growth inhibition, and numbers from -100% - 0 represent cell death. For example, a value of 40 represents 60% growth inhibition. A value of 0 means no net growth occurred over the course of the experiment. A value of -40 indicates 40% of cells at the beginning of the experiment died by the end of the experiment. A value of -100 means all cells are dead at the end of the experiment.
NCI-60 Human Tumor Cell Lines Screen was performed using the standard one-dose NCI protocol, which is described in more detail at https://dtp.cancer.gov/discovery_development/nci-60/default.htm.
Compounds with GIPRCNT values below 10 were considered active. Activity score was based on GIPRCNT using the following formula: […]
Score is 0 for GIPRCNT values of 100 or above, 50 for GIPRCNT values of 0, and 100 for GIPRCNT values of -100.
On to `Clc1ccc(C2c3ccccc3-c3nccn32)c(Cl)c1` (stereo not given), for which the growth was 90.3%.
Take `CCOC(=O)C1=CCC(n2cc(C)c(=O)[nH]c2=O)O1` (stereo not given): the growth is 121%.
The value for `O=[N+]([O-])c1ccc(N=Nc2c(Cl)cc(O)cc2Cl)cc1` was -26.4% (active).
Regarding `Cc1ccc(C(=O)Cc2ccccc2)c(O)c1`, the growth was 79.3%.
`C[C@@H]1[C@H]2[C@H](C=C3[C@@H]4CC[C@H]5Cc6nc7c(nc6C[C@]5(C)[C@H]4C[C@@H](O)[C@@]32C)C[C@@H]2CC[C@H]3C4=C[C@@H]5O[C@@]6(CC[C@](C)(CO)O6)[C@@H](C)[C@@]5(O)[C@@]4(C)[C@H](O)C[C@@H]3[C@@]2(C)C7)O[C@]12CCC(C)(C)O2`: the growth is -72.6% (active).
Turning to `FC(F)(F)c1ccc(-c2cnc(-c3nn[nH]n3)nc2NC2CCCCCC2)cc1`, the growth is 61.5% [50 µM].
Regarding `CC(=O)c1ccc(NS(=O)(=O)c2ccc([N+](=O)[O-])cc2)cc1`, the growth was 90.5%.
On to `COc1ccc(Cl)cc1Nc1nc(C(F)(F)F)ccc1C(=O)N/N=C/c1c(Cl)cccc1Cl`, for which the growth was -21.9% (active).
As for `Cc1nn2c(/C=C3/C(=O)Nc4cc(Cl)ccc43)c(-c3ccccc3)nc2s1`, the growth is 80.2%.
With `CC(=O)OCC(=O)[C@@]1(O)CC[C@H]2[C@@H]3CCC4=CC(=O)CC[C@]4(C)[C@@]3(F)[C@@H](O)C[C@@]21C`, the growth is 103%.
On to `CC(=O)c1ccccc1NC(=O)C(C)(c1ccccc1)c1ccccc1`, for which the growth is -17.9% (active).
The value for `CS(=O)(=O)N1CCN(Cc2cc3nc(-c4cccc5[nH]ncc45)nc(N4CCOCC4)c3s2)CC1` (tested in a mixture with another compound) was -62.1% (active).
With `COc1ccc2c(=O)c(OC)c(-c3cc(OC)c(OC)c(OC)c3)oc2c1`, the growth was 96.1%.
In the case of `CCOc1cc(/C=C/C(=O)CC(=O)/C=C/c2ccc(OC(=O)CNc3nc4ccc(OC)cc4s3)c(OCC)c2)ccc1OC(=O)CNc1nc2ccc(OC)cc2s1`, the growth was 91.6%.
As to `Nc1ccc(N=Nc2ccccc2)cc1[N+](=O)[O-]`, the growth was 109%.
Regarding `COc1cnc2c(c1)C(=O)c1c-2n(CCCN2CCC(O)CC2)c(=O)c2cc(F)ccc12`, the growth is -87.9% (active).
For `CC1(C)CC2(C)CC(=O)C1C(C(=O)O)C2C(=O)O` (stereo not given), the growth was 111%.
As to `CCNCCCn1c2c(c3ccc(F)cc3c1=O)C(=O)c1cc(OC)cnc1-2`, the growth is -91.2% (active).
As to `Cc1ccc(/C=C/C(=O)c2ccc(F)cc2)s1`, the growth is 70.1%.
The value for `COc1ccc2nc(N/N=C(\C)c3ccccn3)cc(C)c2c1` was -64.5% (active); that for `COc1ccc(C(=O)/C=C/c2cccc(Nc3ccnc4cc(Cl)ccc34)c2)cc1` was 39.7%.
The value for `NS(=O)(=O)c1ccc(-n2nc(-c3ccc(Br)cc3)ccc2=O)cc1` was 40.6% [100 µM]; that for `O=C(C(=O)c1cc(Br)ccc1O)c1cc(Br)ccc1O` was 93.5%; that for `CCCCCCCCN(CCO)CCCCCCCC` was 111%.
Turning to `CCCCOP(=O)(OCCCC)C(C(=O)OCC)C(CC(=O)OCC)C(=O)OCC` (stereo not given), the growth was 97.8%.
Turning to `O=C(Nc1ccc(Cl)cc1)Nc1nc2ccc(OC(F)(F)F)cc2o1`, the growth was 119%.
The value for `Oc1c(Cl)cc(Oc2cc(Cl)c(O)c(CN3CCOCC3)c2)cc1CN1CCOCC1` was 84.7%.
On to `COc1cnc2c(c1)C(=O)c1c-2n(CCCN2CCOCC2)c(=O)c2cc(F)ccc12`, for which the growth is -24% (active).
As for `Cc1cc2ccccn2c1C(=O)c1ccc(C(=O)c2ccccc2)cc1`, the figure is 90.5%.
Consider `CCOC(=O)CNC(=O)C1(NC(=O)CNC(=O)OCc2ccccc2)CCCC1`, for which the growth is 102%.
Take `Cc1ccc(NC(=O)c2sc3nc4c(cc3c2N)C(=O)CCC4)cc1`: the growth is -3.97% (active).
In the case of `CCCCCCCCCCOC(C)=O`, the growth was 108%.
Turning to `O=C1/C=C/[C@@H](O)[C@@H]2C[C@@H](O)C[C@H]2/C=C/CCC[C@H](CO)O1`, the growth is -30.3% (active).
As to `Fc1ccc(-c2nn3c(-c4cc(C(F)(F)F)cc(C(F)(F)F)c4)nnc3s2)cc1`, the growth was -18.5% (active).
With `Cc1[nH]cnc1/C=C1\SC(N2CCCCC2)=NC1=O`, the growth was 83.4%.
On to `O=C1c2cccc(NCCN=Cc3ccccc3O)c2C(=O)c2c(NCCN=Cc3ccccc3O)cccc21`, for which the growth is 50.7%.
In the case of `O=C(N/N=C/c1cccc(O)c1O)c1ccccc1`, the growth is 81.1%.
In the case of `O=C(Nc1ccccc1)c1cc(-n2cnc([N+](=O)[O-])c2)cc(-n2cnc([N+](=O)[O-])c2)n1`, the growth is 114%.
Turning to `CC1C(C)N(C(=O)CCl)c2ccccc2N1C(=O)CCl` (stereo not given), the growth was -83.5% (active).
`CC(=O)OC1Oc2cc(C)c(C)cc2-c2oc(=O)c(-c3ccccc3)cc21` (stereo not given): the growth is -1.55% (active).
